Shiga toxin inh: A qHTS for Small Molecule Inhibitors of Shiga Toxin; Vero cells, Shiga toxin protein synthesis inhibition reporter; inhibition, % at 38.7 µM; 290,000 compounds, 9.2% hits; in the data active means inhibition mostly above about 28%, no sharp cut-off; inactive means mostly below about 43%; further: 0% is about no effect
Pf growth 48h: Primary qHTS for delayed death inhibitors of the malarial parasite plastid, 48 hour incubation; 310,000 compounds, 5.9% hits; P. falciparum luciferase growth in erythrocytes, 48 h; AID 504832, 2011; Potency, µM (doses to about 28.7 µM), for inactives: top-dose activity change, negative = inhibition, most hits filed as inhibitors; further: potency means the concentration at half of the fitted maximal effect; on the % scale 0 is the no-effect control and ±100 the full control effect
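Growth was read as firefly luciferase luminescence after a 48 h, 37 C, 5% CO2 exposure of compounds to reporter-bearing P. falciparum cultures (0.1% parasitemia, 2% hematocrit final) in Albumax-supplemented RPMI 1640.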
HCMV antiviral: qHTS Assay for inhibitors of the human cytomegalovirus (HCMV); HFF cells, HCMV-luciferase reporter, 72 h; hits give low values; activity change, negative = inhibition, % at 57.5 µM; 410,000 compounds, 4.5% hits; AID 1259415, 2018; in the data active means activity change below about -60%; inconclusive means no clear call, values can overlap the other calls; inactive means above about -39%; further: on the % scale 0 is the no-effect control and ±100 the full control effect
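Cell-based, HFFs, 1000 cells/well, 16 h 37C; cpds in DMSO + HCMV-luc, MOI 1 PFU/cell; 72 h 37C; OneGlo luminescence after 5 min RT; norm. to buffer vs Salinomycin 10uM.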
Cycloheximide cs: Cycloheximide Counterscreen for Small Molecule Inhibitors of Shiga Toxin | cell reporter, cycloheximide protein synthesis inhibition counterscreen | max response, % | 300,000 compounds, 12% hits; in the data active means max response mostly above about 13%, no sharp cut-off; inactive means mostly below about 14%; further: read at 38.3 µM for the half of the compounds with a filed dose; 0% is about no effect
Pf growth 96h: Primary qHTS for delayed death inhibitors of the malarial parasite plastid, 96 hour incubation; P. falciparum luciferase reporter growth, 96 h; Potency, µM (highest dose often 28.7 µM), for inactives: at the top dose activity change, negative = inhibition, hits mostly inhibitors; 320,000 compounds, 6.9% hits; AID 504834, 2011; further: potency means the concentration at half of the fitted maximal effect; on the % scale 0 is the no-effect control and ±100 the full control effect
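Parasite growth measured via integrated firefly luciferase reporter in P. falciparum. Infected erythrocytes at 2% hematocrit, 0.05% parasitemia final were treated 96 hours at 37 C under 5% CO2, and luminescence was read.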
* hit, by the source's call; ? = inconclusive; . = no result given; [ ] = remark or other dose. Compounds with a hit are over-represented: about 20% of the library has one in this group of screens. Unless noted, the call rests on the fitted dose curve; in most records, active means well fitted inhibition curve with a large enough effect; inconclusive means small, poorly fitted or top-dose-only effect, or another doubt; inactive means no such curve, though single readings can be large or run the other way.

SMILES	Shiga toxin inh	Pf growth 48h	HCMV antiviral	Cycloheximide cs	Pf growth 96h
COc1ccccc1OCC(=O)Nc1cc(C)ccc1NC(=O)c1ccco1	-25	?	1	8	10µM*
Cc1nnc(SCC(=O)NNC(=O)COc2ccc(Br)cc2)n1C	.	24%	-33	.	32%
O=S1(=O)C2CC3OC2(CC3c2ccc(F)cc2)CN1Cc1ccc(Cl)cc1 (centres undefined)	-11	.	.	2	.
CNC(=O)ON(C(=O)NC)C1N(C)C(=S)SC1(C)C (centres undefined)	22	6%	-17	13*	.
Cc1cccc(N(CC(=O)NC2CCCC2)C(=O)CCCC(=O)Nc2ccccn2)c1	-9	.	52	-4	.
Cc1ccc(C(=O)Nc2cccc(NC(=O)c3ccc(C)c([N+](=O)[O-])c3)n2)cc1[N+](=O)[O-]	7	1.7µM*	-9	0	?
Nc1ccccc1N1C(=O)c2ccccc2C1=O	.	.	12	.	.
Cc1c(N2C(=O)CS/C2=N\N=C\c2ccc(Br)cc2)c(=O)n(-c2ccccc2)n1C	-17	4%	-3	-2	8%
COc1cc(C)nc(Oc2ccc(OCCOc3ccc(C)cc3)nn2)n1	19	-29%	-3	0	0%
Cc1ccc(O)c(C(=O)c2cnc(/N=C(\N)N(C)C)nc2)c1	3	8%	-23	-7	19%
COc1ccc2cc(C(C)C(=O)Nc3cccc(S(=O)(=O)N(C)C)c3)ccc2c1 (centres undefined)	-3	?	-29	-1	?
COc1cccc(CN(C)C(=O)c2[nH]c(C)c(C(C)=O)c2C)c1OC	2	12µM*	-33	-2	7.4µM*
Cc1cc(-c2nnc3n2N=C(c2ccccc2Br)CS3)n[nH]1	-22	?	-38	-3	12µM*
COc1ccc2oc3cc(C)[n+]([O-])c(-c4ccc(Br)cc4)c3c2c1	-2	-6%	-84*	-6	?
O=C(CCc1ccccc1)Nc1ccc(N2CCCCC2)cc1	93*	98%	-10	33*	-8%
CCOC(=O)c1ccc(NS(=O)(=O)c2cc(-c3onc(C)c3C)ccc2C)cc1	.	.	32	.	.
O=C(C=Cc1ccccc1)c1c[nH]c2ccccc2c1=O	.	.	-77*	.	.
COc1cccc(NC(=O)c2ccco2)c1	86*	144%	38	36*	-27%
Cc1ccc(CSC2=Nc3ccccc3C3=NC(CC(=O)NCc4ccco4)C(=O)N23)cc1 (centres undefined)	68*	1.3µM*	-3	38*	.
Cc1ccc2occ(CN3CCN(Cc4ccccc4)CC3)c(=O)c2c1	61*	59%	.	42*	134%
CCOc1ccc(C(=O)NCC(c2ccco2)S(=O)(=O)c2cccs2)cc1 (centres undefined)	.	.	18	.	.
Cc1cc(C)n(-c2nncn2NC(=O)c2ccc(Cl)cc2O)n1	-22	9%	1	7	68%
Cc1ccc(S(=O)(=O)Nc2cc(Cl)c(O)cc2C)cc1	-23	25%	-70*	-4	48%
COc1ccc(S(=O)(=O)N2CCN(C(=O)c3ccccc3Cc3ccccc3)CC2)cc1OC	.	.	-29	.	.
COC(=O)Cn1nnc(-c2cccc(OC)c2)n1	65*	2%	-7	22*	1%[5.75 µM]
SMILES	Shiga toxin inh	Pf growth 48h	HCMV antiviral	Cycloheximide cs	Pf growth 96h
O=C(NCCc1ccccn1)C(F)(F)C(F)(F)C(F)(F)C(F)(F)C(F)(F)C(F)F	-5	-6%	47	14*	?
COc1ccc(CCNC(=O)c2cc(Sc3cccc(Cl)c3)nc3ccccc23)cc1OC	.	.	-84*	.	.
Cc1nc(N)sc1C(=O)N/N=C/c1c[nH]c2ccccc12	38	.	62	21*	-3%
COc1ccc(N2C(=O)[C@@H]3C(c4cccnc4)=NO[C@@H]3C2=O)cc1	-2	8%	-16	1	12%
c1ccc(CCCN2CCN(CCOC(c3ccccc3)c3ccccc3)CC2)cc1	.	.	-66*	.	.
O=C(N/C(=C\c1cccs1)C(=O)N1CCOCC1)c1cccs1	11	51%	-25	-1	39%
CCOC(=O)CNC(=O)CSc1cc(C)nc2ccc(OC)cc12	72*	-39%	-22	29*	491%
COC(=O)CNc1nc(-c2cccnc2)nc2ccccc12	-21	-5%	-3	-1	?
O=C(O)c1cc(S(=O)(=O)Nc2ccc3c(c2)OCCO3)c(Cl)cc1Cl	137*	84%	?	73*	?
COc1ccc(/C(=N\Nc2ccccc2C(=O)O)c2ccccc2)cc1	169*	60%	15	29*	?
COC(=O)c1ccc(COc2ccc(/C=N/N3CCN(C)CC3)cc2)cc1	155*	124%	2	56*	10%
O=C1C=C(c2ccc3c(c2)OCO3)C[C@@H](c2ccc(F)cc2)C1	.	-10%	-11	.	57%
COc1cc(OC)cc(C(=O)NCC(c2cccs2)S(=O)(=O)c2ccc(F)c(C)c2)c1 (centres undefined)	.	.	9	.	.
CCCOc1ccc(C2NC(=S)NC(c3ccccc3)=C2C(=O)Nc2ccc(C)cc2)cc1OC (centres undefined)	0	2.6µM*	-19	13	-21%
COc1ccc(CCNC(=O)CCCCCNc2nc(=S)[nH]c3ccccc23)cc1OC	-3	?	10	4	10µM*
CC(=O)Nc1ccc(/C=C(\C#N)C(=O)NC2CCCCC2C)cc1 (centres undefined)	-10	?	75	6	-11%
CCN(CC)S(=O)(=O)c1ccc(OC)c(NC(=O)C2CC(=O)N(c3ccc(C)cc3)C2)c1 (centres undefined)	-4	?	-34	-6	21%
COC(=O)[C@@H]1CC[C@H](C)[C@@H](c2ccc(C)cc2)N1C(=O)c1ccc(/C=N/OC[C@@H](O)[C@H]2O[C@@H]3OC(C)(C)O[C@@H]3[C@H]2O)cc1	-8	?	.	-5	?
COc1ccc(Nc2ncnc3c2c(C)c(C)n3CCO)cc1	72*	131%	167	48*	270%
O=C(NCc1cccnc1)c1ccc(NS(=O)(=O)c2ccc(F)cc2)cc1	16	?	-8	-3	6.6µM*
Cc1ccsc1C(=O)Nc1ccc(OCc2ccccc2)cc1	68*	133%	36	18*	133%
O=C(Cc1ccc(S(=O)(=O)N2CCOCC2)s1)Nc1ccc2c(c1)CCC2	48	?	-12	-5	.
Nc1nc2c(ncn2[C@@H]2O[C@H](CNCc3cnc(N4CCOCC4)nc3)[C@@H](O)[C@H]2O)c(=O)[nH]1	.	.	7	.	.
O=C(Nc1ccc(F)cc1)[C@H](Cc1ccccc1)N1Cc2ccccc2C1=O	.	.	4	.	.
COc1ccc(NC(=O)C2Cc3c(-c4cccc(F)c4)ccnc3O2)cc1OC (centres undefined)	.	.	-76*	.	.
COc1cc(CCC(=O)Nc2ccc(S(=O)(=O)NC3=NCCCCC3)cc2)cc(OC)c1OC	16	-29%	69	0	10µM*
